# SKKanGAS inh = blocks kanamycin growth of S. pyogenes SKKanGAS strain; BacTiter-Glo, 6 h; inhibition, % at 7.5 µM; hit rate 1.3% among 300,000; AID 1662;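 active = mean replicate score, as percent of positive control median, at least 50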;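 note: strain carries kanamycin resistance gene driven by streptokinase promoter and grows in 40 µg/ml kanamycin; loss of luminescence reflects streptokinase promoter inhibition or plain growth inhibition; 0% = median of DMSO wells and 100% = positive control at its reference dose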
# NALP3 yeast inh = inhibitors of NALP3 inflammasome in yeast; Yeast reconstituted NLRP3/ASC/caspase-1, beta-gal luminescence, 24 h; inhibition, % at 10 µM; hit rate 0.39% among 330,000; AID 2825;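 active = inhibition of 50% or more; inactive = inhibition below 50%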;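 note: plate controls were induced DMSO wells for no effect and uninduced yeast grown without galactose for full effect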
# TIM10 inh = growth inhibitors of TIM10 yeast strain | S. cerevisiae TIM10 strain growth, BacTiter-Glo luminescence, 24 h | inhibition, % at 10 µM | hit rate 1.4% among 330,000 | AID 463195;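 active = inhibition of 40% or more at the single tested concentration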;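 note: wild-type TIM10 isogenic control strain grown at permissive 25 °C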
# tim23-1 inh = tim23-1 yeast growth inhibition; S. cerevisiae tim23-1 growth, BacTiter-Glo luminescence, 24 h; inhibition, % at 20 µM; hit rate 1.3% among 330,000; AID 463212;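 active = growth inhibition of the mutant yeast at or above 50%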;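 note: temperature-sensitive mutant grown at 25 °C; plate controls were DMSO-treated mutant yeast for no effect and medium wells lacking yeast for full effect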
# tim10-1 inh = inhibits growth of tim10-1 mutant yeast. S. cerevisiae tim10-1 ts strain growth, BacTiter-Glo, 24 h. AID 463190. inhibition, % at 20 µM. hit rate 2.2% among 330,000;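 active = inhibition of at least 40%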;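 note: mutant grown at 25 °C; 0% = DMSO wells with yeast and 100% = wells holding no yeast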
# PfHsp90 set2 = growth inhibition of yeast expressing Plasmodium Hsp90. S. cerevisiae expressing PfHsp90, BacTiter-Glo ATP, 48 h; yeast lacking PDR1 and PDR3 efflux regulators. inhibition, % at 9.4 µM. hit rate 0.32% among 310,000. AID 504621;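 active = every replicate shows inhibition above about 80%, whatever the replicate mean, limit read from the data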;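 note: 0% = DMSO neutral controls and 100% = 20 µM radicicol positive controls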
# tim10-1 confirm = confirmation of tim10-1 mutant yeast growth inhibitors | shares compounds with tim10-1 inh | S. cerevisiae tim10-1 ts strain growth, BacTiter-Glo, 24 h | inhibition, % at 20 µM | hit rate 56% among 7,400 | AID 463213;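 active = inhibition of yeast growth at or above a set limit in either of two repeat tests at 20 µM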;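 note: tim10-1 mutant grown at permissive 25 °C to find synthetic lethal compounds; 0% = DMSO yeast wells and 100% = medium wells without yeast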
# * hit, by the source's call; ? = inconclusive; . = not tested or not shown. Hits are enriched below; roughly 4.6% of the tested compounds scored in any of these assays.
SMILES,SKKanGAS inh,NALP3 yeast inh,TIM10 inh,tim23-1 inh,tim10-1 inh,PfHsp90 set2,tim10-1 confirm
CSc1ccc(S(=O)(=O)N2CCC(C(=O)N3CCc4ccccc4C3)CC2)cc1,-3,15,10,30,43*,8,28
CC(Cc1c[nH]c2ccccc12)C(=O)N1CCN(c2ccccc2F)CC1 (stereo not drawn),-2,9,3,17,97*,6,19
COc1cccc(/C=N/n2c(C3CCCCC3)n[nH]c2=S)c1O,-1,23,36,47,48*,16,33*
COc1ccc2cc3cc(C(=O)N4CC(C)CC(C)C4)oc3nc2c1 (stereo not drawn),19,17,30,46,56*,-50,21
CCOC(=O)C1CCN(S(=O)(=O)c2ccc(OC)c(Cl)c2Cl)CC1,8,10,23,14,40*,-20,5
COc1ccc(N2CCN(c3oc(Cc4ccccc4)nc3C#N)CC2)cc1,-1,15,12,37,40*,.,26
O=C(Nc1nnc(Cc2ccccc2)s1)c1ccccc1,2,38,-6,12,13,11,.
CCOC(=O)c1ccc(NC(=O)c2nc[nH]c2C(=O)N(C)Cc2ccccc2)cc1,9,11,10,33,42*,16,28
CC12CCC(C(=O)NC(c3ccccc3)c3ccccc3)(OC1=O)C2(C)C (stereo not drawn),-1,-1,21,39,42*,.,29
CCOCCn1c(COc2ccc(C)cc2)nc2ccccc21,-19,32,13,36,4,21,.
COc1ccc(C)cc1NC(=O)CCc1ccc(S(=O)(=O)N2CCOCC2)cc1,.,1,2,13,10,-10,.
CC1(C)NC(=O)N(CC(=O)OCC(=O)N2CCN(S(=O)(=O)c3ccccc3)CC2)C1=O,.,14,1,-7,-16,17,.
O=C(Nc1ccccc1C(=O)N/N=C/c1ccco1)c1ccccc1,-2,10,12,24,41*,18,26
COc1cc(Nc2nc3ccccc3nc2NS(=O)(=O)c2ccc([N+](=O)[O-])cc2)cc(OC)c1OC,24,9,22,38,46*,-8,35*
COCCN1Cc2cccc(C(=O)Nc3ccc4c(c3)OCCO4)c2C1=O,16,7,14,20,45*,-27,18
Fc1ccccc1CNc1ccc(Cl)c(Cl)c1,56*,19,14,30,61*,-11,69*
C=CCNC(=S)NNc1nc2c(c(=O)[nH]1)C1(CCCC1)Cc1ccccc1-2,-17,-17,34,37,48*,2,38*
Cc1ccc(-c2csc(N3CCN(CCCn4c(-c5ccncc5)nc5ccccc54)CC3)n2)cc1,32,-2,-1,-14,40*,-9,19
Cc1cc(Br)c(NC(=O)c2c(-c3c(Cl)cccc3Cl)noc2C)c(Br)c1,4,12,-10,3,3,10,.
CCN(c1ccc(C)cc1C)S(=O)(=O)c1nnc(NC(=O)C(C)(C)C)s1,13,9,7,15,14,-54,.
COc1ccc(S(=O)(=O)N2CCCCCC2)cc1NC(=O)CCCOc1ccccc1,.,13,7,2,9,17,.
COc1ccc(OCCOC(=O)c2cccs2)cc1,-21,31,-10,-7,9,.,.
COc1ccc(NC(=O)c2sc3nc(N4CCCC4)c4c(c3c2N)CC(C)(C)OC4)c(OC)c1,11,13,-1,9,26,-3,.
CCOC(=O)N1CCN(S(=O)(=O)c2ccc(C(=O)Nc3nnc(C4CC4)o3)cc2)CC1,3,-12,-9,-4,-1,-48,.
CC(C)Sc1nnc(NC(=O)CCc2ccccc2)s1,7,10,13,16,10,.,.
Cc1ccc(S(=O)(=O)NCCNC(=O)CN2CCOCC2)cc1,7,-10,9,-3,-19,8,.
CC(C)CC(=O)c1c[nH]c(C(=O)NCc2ccc(F)cc2)c1,-4,1,7,1,-20,2,.
CCCC(=O)Nc1ccc(NC(=O)C23CC4CC(CC(C4)C2)C3)cn1,-1,16,30,40,44*,-2,33*
CCOC(=O)C1=C(CC)Nc2ccccc2N=C1NC(=O)c1oc2ccccc2c1C,?,5,27,29,43*,-15,-8

# Screening results (PubChem BioAssay)
